Compound activity as filed in PubChem BioAssay.
APOBEC3G inh: APOBEC3G (human) deaminase inhibition. Q9HC16. recombinant A3G, ssDNA deamination FAM/TAMRA fluorescence. inhibition, % at 20 µM. 330,000 compounds, 0.28% hits;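 active = inhibition of at least 40% at 20 µM, with no more than 30% in the related APOBEC3A deaminase screen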
Target sequence (Q9HC16 whole entry, looked up): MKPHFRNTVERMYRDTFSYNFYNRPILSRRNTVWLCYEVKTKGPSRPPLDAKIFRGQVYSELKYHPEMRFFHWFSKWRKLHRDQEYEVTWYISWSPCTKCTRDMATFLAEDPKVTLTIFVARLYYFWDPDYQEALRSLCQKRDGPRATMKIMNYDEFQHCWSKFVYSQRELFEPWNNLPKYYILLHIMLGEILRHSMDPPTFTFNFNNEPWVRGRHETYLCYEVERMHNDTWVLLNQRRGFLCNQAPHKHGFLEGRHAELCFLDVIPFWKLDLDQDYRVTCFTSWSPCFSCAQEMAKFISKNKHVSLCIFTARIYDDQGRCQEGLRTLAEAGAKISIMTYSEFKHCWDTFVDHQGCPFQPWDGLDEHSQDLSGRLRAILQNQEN
HDAC3 inh: blocks human histone deacetylase 3 | inhibition, % at 8.3 µM | 320,000 compounds, 0.15% hits | O15379 | recombinant HDAC3, fluorogenic peptide/trypsin coupled, fluorescence; in the data active = inhibition above about 26%, passing the limit was not always enough
LANA-H2B inh: blocks KSHV LANA binding to histone H2A/H2B; Q9QR71; cell-free LANA-H2A/H2B peptide, fluorescence polarization; inhibition, % (no concentration beside the values); 320,000 compounds, 0.6% hits; in the data active = inhibition mostly above about 10%, no sharp cut-off; inactive = mostly below about 6.7%
APOBEC3A inh: human APOBEC3A DNA deaminase inhibition; P31941; AID 493011; 330,000 compounds, 0.41% hits; recombinant A3A, FAM/TAMRA ssDNA deamination fluorescence; inhibition, % at 20 µM;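 active = at least 40% inhibition at 20 µM here, with at most 30% in a related deaminase screen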
A3A conf: confirmation of human APOBEC3A DNA deaminase inhibitors; shares compounds with APOBEC3A inh; recombinant A3A, ssDNA deaminase UDG fluorescence assay; inhibition, % at 20 µM; 1,400 compounds, 63% hits;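 active = inhibition reaching a set limit, 80% of the first screen's cutoff, at 20 µM in any replicate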
UDG ctr A3A: inhibits UDG, flagging false APOBEC3A inhibitors; 1,000 tested, under 10 active; shares compounds with APOBEC3A inh; inhibition, % at 20 µM; AID 504714; UDG counterscreen, FAM/TAMRA uracil oligo fluorescence; call rule not given here
A3G conf: APOBEC3G (human) deaminase inhibition, confirmed | shares compounds with APOBEC3G inh | recombinant A3G ssDNA deaminase, UDG/FAM-TAMRA fluorescence | inhibition, % at 20 µM | 890 compounds, 72% hits;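 active = inhibition reaching a set limit in any replicate at 20 µM, the limit being 80% of the first screen's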
UDG A3G counter: inhibits E. coli UDG, flagging false APOBEC3G inhibitors | UDG counterscreen, FAM/TAMRA oligo fluorescence | 710 tested, under 10 active | inhibition, % at 20 µM | shares compounds with APOBEC3G inh | AID 504715;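 active = compounds giving 40% or more inhibition at 20 µM in any one of the three replicates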;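 also: inhibitors lower the FAM signal released by uracil excision and alkaline cleavage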
Target sequence (P12295 whole entry, looked up): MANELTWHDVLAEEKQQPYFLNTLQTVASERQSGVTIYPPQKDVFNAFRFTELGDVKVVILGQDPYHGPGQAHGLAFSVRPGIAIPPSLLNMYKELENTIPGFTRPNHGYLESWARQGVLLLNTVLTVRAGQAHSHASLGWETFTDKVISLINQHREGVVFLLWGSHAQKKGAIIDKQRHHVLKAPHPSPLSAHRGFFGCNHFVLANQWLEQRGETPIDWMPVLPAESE
Each line names hits and unclear results; the compound was inactive in the other large screens (follow-up assays come after a bar, where shown); ! = a repeat was not active. This is a sample that favours compounds with a hit; in the whole collection about 1.4% have one here.

COCCCNC(=O)c1ccccc1N(Cc1ccccc1)S(=O)(=O)c1ccccc1	APOBEC3A inh 55 | A3A conf inactive
C=C(C)Cn1c(-c2cccs2)n[nH]c1=S	APOBEC3G inh 55 | A3G conf 55 | UDG A3G counter inactive
CN=c1nc(-c2ccccc2)n(-c2ccccc2)s1	APOBEC3G inh 79, HDAC3 inh 56 | A3G conf 96 | UDG A3G counter inactive
CC(C)n1ncc2c(C(=O)NCc3cccnc3)cc(C3CC3)nc21	none (no result: HDAC3 inh, LANA-H2B inh)
Cc1ccc(N=c2ssnc2Cl)cc1	APOBEC3G inh 73 | A3G conf 75 | UDG A3G counter inactive
CCOC(=O)c1ccc(-c2c(C)cc3oc(=O)cc(-c4ccccc4)c3c2C)cc1	APOBEC3G inh 84 (no result: HDAC3 inh, LANA-H2B inh) | A3G conf inactive
CC1(CCc2ccccc2)NC(=S)N(c2ccccc2)N1 (stereo not given)	none (no result: APOBEC3G inh, APOBEC3A inh)
NC(=O)C1CCN(C(=O)c2ccc(Cl)c(S(=O)(=O)N3CCCCCC3)c2)CC1	none
Cc1cccc(NC(=O)CN2CCN(C(=O)c3c(C)nn(Cc4ccccc4)c3C)CC2)c1C	none
c1ccc(-c2nn3c(Cn4cnc5ccccc54)nnc3s2)cc1	APOBEC3G inh 49 | A3G conf 43 | UDG A3G counter inactive
S=c1nc(-c2ccccc2)n(-c2ccccc2)[nH]1	APOBEC3G inh 48 | A3G conf 87 | UDG A3G counter inactive
O=C(/C=C\c1ccc(-c2ccccc2)o1)c1ccccc1	APOBEC3A inh 48 | A3A conf 11 | UDG ctr A3A inactive
NC(=O)c1ccsc1NC(=O)CSc1nnc(Nc2ccccc2)s1	none
Nc1ncnc(NCc2ccccc2)c1[N+](=O)[O-]	none
CC(=O)C1=C(S(=O)(=O)c2ccc(C)cc2)CS(=O)(=O)C1	APOBEC3G inh 61 (no result: HDAC3 inh, LANA-H2B inh) | A3G conf 78 | UDG A3G counter inactive
CCOc1ccc(C(=O)Nc2ccc(N3CCN(C)CC3)cc2)cc1[N+](=O)[O-]	none
CCN(CC)C(=O)[C@H]1C[C@H](CC(=O)NC(C)(C)C)C(=O)N2CCc3c([nH]c4ccc(Cl)cc34)[C@]12C	none (no result: HDAC3 inh, LANA-H2B inh)
Cc1ccc(-c2csc(Nc3ccc(S(N)(=O)=O)cc3)n2)o1	APOBEC3G inh 52 | A3G conf inactive | UDG A3G counter inactive
CN(CC(=O)Nc1ccccc1Br)C(=O)c1cc([N+](=O)[O-])ccc1N1CCOCC1	APOBEC3A inh 42 | A3A conf inactive
S=C(c1ccc(Br)cc1)N1CCN(Cc2ccccc2)CC1	APOBEC3G inh 40 | A3G conf inactive
O=C(COC(=O)/C=C/c1ccco1)NCc1ccco1	APOBEC3A inh 49 | A3A conf 36 | UDG ctr A3A inactive
COc1ccc([C@H]2CC(=O)C=C(c3ccc(CNC(=O)OC(C)(C)C)cc3)C2)cc1	none
NS(=O)(=O)c1ccc(CCNC(=O)c2ccc[nH]c2=S)cc1	none
CC(C)C(=O)NNc1ccccc1	none
COc1ccc2c(c1)CC(C(=O)Nc1ccc(Cl)cc1)/C(=N/O)O2 (stereo not given)	none
COc1cc(SSc2cc(OC)cc([N+](=O)[O-])c2N)c(N)c([N+](=O)[O-])c1	APOBEC3G inh 42 (no result: HDAC3 inh) | A3G conf 79 | UDG A3G counter inactive
O=C(Nc1ccccn1)C1CCN(S(=O)(=O)c2ccc(Cl)cc2)CC1	none
CCOc1ccc(S(=O)(=O)n2nc(C)c(S(=O)(=O)N3CCOCC3)c2C)cc1	none
Cc1cccc(-n2ccnc2SCC(=O)Nc2nnc(C)s2)c1	APOBEC3G inh 49 | A3G conf inactive | UDG A3G counter inactive
C=CCNC(=O)c1ccccc1NC(=O)C1CCN(S(=O)(=O)c2ccc(SC)cc2)CC1	APOBEC3A inh 44 | A3A conf 60 | UDG ctr A3A inactive
O=C(NN=Cc1ccc(N2CCOCC2)s1)c1ccc([N+](=O)[O-])cc1	none
Clc1ccc(OCCN2CCCCC2)cc1Cl	none
Cc1ccccc1NC(=O)N(C(C)C)C(C)C	APOBEC3A inh 83 | A3A conf inactive | UDG ctr A3A inactive
CCn1c(C)[n+](CC)c2ccc(S(=O)(=O)N(C)C)cc21	none
CCn1c(SCC(=O)Nc2ccc(OC)c(OC)c2)nnc1-c1ccco1	APOBEC3G inh 43 | A3G conf inactive | UDG A3G counter inactive
O=C(/N=C1\NC(=O)C(F)(C(F)(F)F)S1)NC1CCCCC1 (stereo not given)	APOBEC3G inh 50 | A3G conf 48 | UDG A3G counter inactive
O=c1oc(-c2ccccc2)nc2sc3c(c12)CCC3	APOBEC3A inh 56 | A3A conf 35 | UDG ctr A3A inactive
O=C(CCNC(=O)c1ccc([N+](=O)[O-])cc1)NCCc1ccccc1	none
Oc1ccc(C(=S)N2CCN(Cc3ccccc3)CC2)cc1	none
C=CCn1c(-c2cccc(Cl)c2)n[nH]c1=S	APOBEC3G inh 49 | A3G conf 86 | UDG A3G counter inactive
COc1ccc(Br)cc1C1CC(=O)N2CN(C)CSC2=C1C#N (stereo not given)	none
O=C(NCCc1ccccc1)c1ccc(S(=O)(=O)N2CCCC2)cc1	none
Cc1c(N2C(=O)/C(=C\c3ccccc3O)SC2=S)c(=O)n(-c2ccccc2)n1C	APOBEC3G inh 56 | A3G conf 75 | UDG A3G counter inactive
Cn1cnc(NCc2ccccc2)c1[N+](=O)[O-]	APOBEC3A inh 44 | A3A conf inactive | UDG ctr A3A inactive
Cc1cc(SCC(=O)c2ccc(Cl)cc2)nc(=O)[nH]1	none
c1cncc(-c2nn3c(Cn4cnc5ccccc54)nnc3s2)c1	APOBEC3G inh 53 | A3G conf inactive | UDG A3G counter inactive
CCn1c(SCC(=O)Nc2ccc(OC)cc2)nnc1-c1ccco1	none
CCOc1ccc(C(=S)NC2CCCCC2)cc1OC	APOBEC3G inh 58 | A3G conf 50 | UDG A3G counter inactive
O=C1NC(=Nc2ccccc2)S/C1=C\c1cccs1	none
CCn1c(C)[n+](CC)c2ccc(C(=O)N(C)c3ccccc3)cc21	APOBEC3A inh 71 | A3A conf 80 | UDG ctr A3A inactive
C=CCn1c(-c2cccc([N+](=O)[O-])c2)n[nH]c1=S	APOBEC3G inh 43 | A3G conf 68 | UDG A3G counter inactive
CC1(C)S[C@@H]2[C@H](NC(=O)[C@H](N)c3ccccc3)C(=O)N2[C@H]1C(=O)O	APOBEC3G inh 75! | A3G conf 42 | UDG A3G counter inactive
